# How the values were obtained:
# Experiment in all cases: DAPPL (digital affinity profiling via proximity ligation, sequencing); 10 mM Tris-HCl pH 7.5, 50 mM NaCl, 1 mM DTT, 4% glycerol, room temperature, 30 min; GST-TFs on glutathione beads, 16-mer random dsDNA library, 0.1% formaldehyde crosslink after washing; high values mean tight binding
# Conditions in all cases: protein: recombinant; tags: N-terminal GST; dsDNA, one strand shown
# FLI1 = biological target: T1, FLI1 (Homo sapiens, UniProt Q01543 1-452)
# T1 sequence: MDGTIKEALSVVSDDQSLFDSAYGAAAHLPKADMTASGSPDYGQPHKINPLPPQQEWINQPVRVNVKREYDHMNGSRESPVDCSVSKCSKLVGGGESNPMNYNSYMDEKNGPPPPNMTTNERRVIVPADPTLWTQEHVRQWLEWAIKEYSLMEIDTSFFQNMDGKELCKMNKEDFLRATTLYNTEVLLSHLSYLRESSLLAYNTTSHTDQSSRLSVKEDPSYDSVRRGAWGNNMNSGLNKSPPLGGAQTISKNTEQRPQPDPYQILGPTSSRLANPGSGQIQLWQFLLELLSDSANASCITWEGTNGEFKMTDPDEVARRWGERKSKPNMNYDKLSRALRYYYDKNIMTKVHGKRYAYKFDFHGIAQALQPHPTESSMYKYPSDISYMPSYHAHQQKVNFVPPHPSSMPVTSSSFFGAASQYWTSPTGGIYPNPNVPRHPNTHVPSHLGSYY
# Outline: (§1)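 Yeast served to express human transcription factors as GST fusions, which were then captured on glutathione beads and labelled with DNA barcodes. Pooled with a tag-only sample, they were incubated with 200 nmole of a 16-mer random double-stranded DNA library for 30 min at room temperature in Tris/NaCl/DTT/glycerol buffer, washed, crosslinked with 0.1% formaldehyde, ligated by proximity, amplified by PCR and sequenced. Dividing each hexamer's read frequency for a factor by its frequency for the tag-only sample gives the binding signal.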
# ELK1 = biological target: T2, ELK1 (Homo sapiens, UniProt P19419 1-428)
# T2 sequence: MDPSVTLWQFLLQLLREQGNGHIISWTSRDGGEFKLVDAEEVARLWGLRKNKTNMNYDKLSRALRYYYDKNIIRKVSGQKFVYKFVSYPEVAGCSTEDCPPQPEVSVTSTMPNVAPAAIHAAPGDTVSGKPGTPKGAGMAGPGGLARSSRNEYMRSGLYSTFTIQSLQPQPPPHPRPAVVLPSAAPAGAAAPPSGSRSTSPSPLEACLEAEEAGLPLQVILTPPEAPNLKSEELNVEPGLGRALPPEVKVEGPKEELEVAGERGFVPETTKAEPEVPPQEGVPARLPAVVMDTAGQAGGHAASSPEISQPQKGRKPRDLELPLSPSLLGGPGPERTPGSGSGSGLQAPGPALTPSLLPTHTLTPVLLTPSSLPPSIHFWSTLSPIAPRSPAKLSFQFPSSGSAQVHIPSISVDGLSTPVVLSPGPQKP
# Outline: as §1
# GABPA = biological target: T3, GABPA (Homo sapiens, UniProt Q06546 1-454)
# T3 sequence: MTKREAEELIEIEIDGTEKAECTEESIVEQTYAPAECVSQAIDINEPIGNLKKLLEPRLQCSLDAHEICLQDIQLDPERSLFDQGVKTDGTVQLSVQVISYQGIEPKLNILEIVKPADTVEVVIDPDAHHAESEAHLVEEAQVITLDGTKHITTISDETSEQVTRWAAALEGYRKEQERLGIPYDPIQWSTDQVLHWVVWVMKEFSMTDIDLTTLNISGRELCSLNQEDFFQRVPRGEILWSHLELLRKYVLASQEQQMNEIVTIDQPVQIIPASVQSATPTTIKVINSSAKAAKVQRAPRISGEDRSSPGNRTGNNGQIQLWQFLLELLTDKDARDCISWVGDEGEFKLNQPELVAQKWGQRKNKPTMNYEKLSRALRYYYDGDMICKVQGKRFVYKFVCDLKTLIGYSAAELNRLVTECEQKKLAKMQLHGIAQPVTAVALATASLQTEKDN
# Outline: as §1
# ERG = biological target: T4, ERG (Homo sapiens, UniProt P11308 1-479)
# T4 sequence: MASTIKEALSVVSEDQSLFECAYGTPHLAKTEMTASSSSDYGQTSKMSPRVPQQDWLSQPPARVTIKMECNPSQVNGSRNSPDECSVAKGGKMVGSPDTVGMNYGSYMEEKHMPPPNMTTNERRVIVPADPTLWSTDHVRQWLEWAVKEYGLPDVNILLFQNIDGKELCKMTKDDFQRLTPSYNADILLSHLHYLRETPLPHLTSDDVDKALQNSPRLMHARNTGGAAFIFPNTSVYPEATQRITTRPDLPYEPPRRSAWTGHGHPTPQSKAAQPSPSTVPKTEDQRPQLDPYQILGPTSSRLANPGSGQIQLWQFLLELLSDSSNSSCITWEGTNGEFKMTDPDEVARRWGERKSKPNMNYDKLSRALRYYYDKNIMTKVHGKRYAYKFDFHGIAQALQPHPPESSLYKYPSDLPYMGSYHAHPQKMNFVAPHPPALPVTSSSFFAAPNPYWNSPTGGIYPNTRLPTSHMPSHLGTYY
# Outline: as §1
# ELF1 = ELF1 (Homo sapiens, UniProt P32519 1-619)
# Outline: as §1
# EHF = biological target: T5, EHF (Homo sapiens, UniProt Q9NZC4 1-300)
# T5 sequence: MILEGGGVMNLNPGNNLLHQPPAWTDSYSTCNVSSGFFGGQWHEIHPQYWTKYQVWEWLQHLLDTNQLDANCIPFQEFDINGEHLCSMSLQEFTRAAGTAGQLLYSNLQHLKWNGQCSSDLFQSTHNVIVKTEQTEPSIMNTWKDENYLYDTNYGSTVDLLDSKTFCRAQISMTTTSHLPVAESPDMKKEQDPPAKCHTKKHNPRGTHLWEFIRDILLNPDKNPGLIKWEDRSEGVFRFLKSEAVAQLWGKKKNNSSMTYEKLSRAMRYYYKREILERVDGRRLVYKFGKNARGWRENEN
# Outline: as §1
# SPI1 = SPI1 (Homo sapiens, UniProt P17947 1-270)
# Outline: as §1
# SPIB = SPIB (Homo sapiens, UniProt Q01892 1-262)
# Outline: as §1
# ELK3 = biological target: T6, ELK3 (Homo sapiens, UniProt P41970 1-407)
# T6 sequence: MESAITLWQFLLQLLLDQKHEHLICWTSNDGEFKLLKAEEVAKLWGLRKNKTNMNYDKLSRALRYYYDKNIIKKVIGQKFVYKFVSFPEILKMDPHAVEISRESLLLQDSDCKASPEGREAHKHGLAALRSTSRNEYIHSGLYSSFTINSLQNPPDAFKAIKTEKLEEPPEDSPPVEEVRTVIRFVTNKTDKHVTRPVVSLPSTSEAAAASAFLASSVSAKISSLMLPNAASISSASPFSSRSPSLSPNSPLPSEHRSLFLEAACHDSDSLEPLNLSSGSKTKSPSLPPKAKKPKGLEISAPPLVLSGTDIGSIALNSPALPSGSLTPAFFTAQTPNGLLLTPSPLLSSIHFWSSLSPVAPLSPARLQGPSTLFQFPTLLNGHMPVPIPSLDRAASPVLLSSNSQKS
# Outline: as §1
# ELF4 = ELF4 (Homo sapiens, UniProt Q99607 1-663)
# Outline: as §1
# ELK4 = biological target: T7, ELK4 (Homo sapiens, UniProt P28324-2 1-405)
# T7 sequence: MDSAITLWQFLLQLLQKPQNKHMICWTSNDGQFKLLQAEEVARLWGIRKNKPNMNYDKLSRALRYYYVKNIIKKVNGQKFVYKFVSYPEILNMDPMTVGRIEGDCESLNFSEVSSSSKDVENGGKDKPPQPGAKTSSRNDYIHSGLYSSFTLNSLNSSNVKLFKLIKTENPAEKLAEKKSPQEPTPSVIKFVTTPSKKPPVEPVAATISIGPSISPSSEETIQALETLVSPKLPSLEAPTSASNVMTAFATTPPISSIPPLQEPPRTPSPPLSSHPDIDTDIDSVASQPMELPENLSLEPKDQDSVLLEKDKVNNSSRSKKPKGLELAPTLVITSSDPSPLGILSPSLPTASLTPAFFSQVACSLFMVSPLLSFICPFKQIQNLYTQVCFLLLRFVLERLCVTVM
# Outline: as §1
# ETV2 = biological target: T8, ETV2 (Homo sapiens, UniProt O00321 1-342)
# T8 sequence: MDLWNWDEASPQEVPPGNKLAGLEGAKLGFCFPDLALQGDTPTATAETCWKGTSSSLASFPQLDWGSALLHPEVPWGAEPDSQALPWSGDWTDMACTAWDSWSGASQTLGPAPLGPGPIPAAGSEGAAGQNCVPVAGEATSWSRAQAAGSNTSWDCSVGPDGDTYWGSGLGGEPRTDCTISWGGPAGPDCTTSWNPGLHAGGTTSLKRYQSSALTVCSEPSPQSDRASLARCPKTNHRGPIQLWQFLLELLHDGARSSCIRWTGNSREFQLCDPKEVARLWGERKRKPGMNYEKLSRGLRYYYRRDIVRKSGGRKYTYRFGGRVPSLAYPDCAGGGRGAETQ
# Outline: as §1
# ELF3 = biological target: T9, ELF3 (Homo sapiens, UniProt P78545 1-371)
# T9 sequence: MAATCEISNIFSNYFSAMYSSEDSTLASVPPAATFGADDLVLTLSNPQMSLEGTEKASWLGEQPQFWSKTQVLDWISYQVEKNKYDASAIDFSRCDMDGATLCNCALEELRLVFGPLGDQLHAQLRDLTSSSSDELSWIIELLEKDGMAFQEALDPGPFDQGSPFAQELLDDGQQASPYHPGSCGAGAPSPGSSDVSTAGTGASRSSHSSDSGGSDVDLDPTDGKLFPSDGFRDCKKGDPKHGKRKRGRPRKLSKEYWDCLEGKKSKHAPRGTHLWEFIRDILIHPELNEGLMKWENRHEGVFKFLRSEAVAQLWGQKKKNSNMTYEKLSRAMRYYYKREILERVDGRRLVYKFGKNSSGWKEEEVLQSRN
# Outline: as §1
# ERF = biological target: T10, ERF (Homo sapiens, UniProt P50548 1-548)
# T10 sequence: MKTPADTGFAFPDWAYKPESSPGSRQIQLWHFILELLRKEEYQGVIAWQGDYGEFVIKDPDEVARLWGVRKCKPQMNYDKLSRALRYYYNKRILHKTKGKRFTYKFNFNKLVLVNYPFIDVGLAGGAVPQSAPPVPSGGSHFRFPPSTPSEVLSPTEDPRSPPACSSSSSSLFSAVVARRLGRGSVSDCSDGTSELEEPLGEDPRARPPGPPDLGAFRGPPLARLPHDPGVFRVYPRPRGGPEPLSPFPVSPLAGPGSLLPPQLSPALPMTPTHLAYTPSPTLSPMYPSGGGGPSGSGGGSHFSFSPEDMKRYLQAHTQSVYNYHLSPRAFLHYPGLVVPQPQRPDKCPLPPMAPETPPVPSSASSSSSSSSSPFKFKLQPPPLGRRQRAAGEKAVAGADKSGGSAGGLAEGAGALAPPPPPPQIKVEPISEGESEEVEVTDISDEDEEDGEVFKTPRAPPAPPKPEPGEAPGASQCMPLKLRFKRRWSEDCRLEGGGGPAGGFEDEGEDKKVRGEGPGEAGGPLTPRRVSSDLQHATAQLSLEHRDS
# Outline: as §1
# ETV3L = biological target: T11, ETV3L (Homo sapiens, UniProt Q6ZN32 1-361)
# T11 sequence: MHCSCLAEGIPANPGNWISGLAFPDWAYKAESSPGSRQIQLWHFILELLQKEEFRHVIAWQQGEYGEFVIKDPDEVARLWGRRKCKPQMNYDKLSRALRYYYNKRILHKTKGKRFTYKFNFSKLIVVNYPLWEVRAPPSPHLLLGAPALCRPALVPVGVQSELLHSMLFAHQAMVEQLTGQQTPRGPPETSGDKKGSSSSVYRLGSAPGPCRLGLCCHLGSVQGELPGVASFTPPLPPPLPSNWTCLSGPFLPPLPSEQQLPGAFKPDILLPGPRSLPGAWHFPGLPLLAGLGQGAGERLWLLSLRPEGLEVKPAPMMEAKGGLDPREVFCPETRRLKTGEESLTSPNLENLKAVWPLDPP
# Outline: as §1
# ETV7 = biological target: T12, ETV7 (Homo sapiens, UniProt Q9Y603 1-341)
# T12 sequence: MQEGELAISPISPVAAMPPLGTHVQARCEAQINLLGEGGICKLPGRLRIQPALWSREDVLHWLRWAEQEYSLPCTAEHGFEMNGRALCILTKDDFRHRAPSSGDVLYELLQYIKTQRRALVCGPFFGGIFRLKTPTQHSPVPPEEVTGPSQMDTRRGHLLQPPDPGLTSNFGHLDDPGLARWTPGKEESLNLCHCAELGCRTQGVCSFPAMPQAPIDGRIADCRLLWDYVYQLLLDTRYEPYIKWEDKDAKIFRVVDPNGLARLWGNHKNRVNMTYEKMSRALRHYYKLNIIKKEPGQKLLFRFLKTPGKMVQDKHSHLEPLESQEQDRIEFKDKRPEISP
# Outline: as §1
# ETV3 = biological target: T13, ETV3 (Homo sapiens, UniProt P41162-2 1-143)
# T13 sequence: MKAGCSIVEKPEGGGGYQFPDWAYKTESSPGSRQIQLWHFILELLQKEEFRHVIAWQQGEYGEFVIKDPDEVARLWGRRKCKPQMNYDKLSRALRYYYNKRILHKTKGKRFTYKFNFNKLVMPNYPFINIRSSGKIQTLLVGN
# Outline: as §1
# ETV6 = ETV6 (Homo sapiens, UniProt P41212 1-452)
# Outline: as §1
# Chain of ELF1 (P32519 whole entry): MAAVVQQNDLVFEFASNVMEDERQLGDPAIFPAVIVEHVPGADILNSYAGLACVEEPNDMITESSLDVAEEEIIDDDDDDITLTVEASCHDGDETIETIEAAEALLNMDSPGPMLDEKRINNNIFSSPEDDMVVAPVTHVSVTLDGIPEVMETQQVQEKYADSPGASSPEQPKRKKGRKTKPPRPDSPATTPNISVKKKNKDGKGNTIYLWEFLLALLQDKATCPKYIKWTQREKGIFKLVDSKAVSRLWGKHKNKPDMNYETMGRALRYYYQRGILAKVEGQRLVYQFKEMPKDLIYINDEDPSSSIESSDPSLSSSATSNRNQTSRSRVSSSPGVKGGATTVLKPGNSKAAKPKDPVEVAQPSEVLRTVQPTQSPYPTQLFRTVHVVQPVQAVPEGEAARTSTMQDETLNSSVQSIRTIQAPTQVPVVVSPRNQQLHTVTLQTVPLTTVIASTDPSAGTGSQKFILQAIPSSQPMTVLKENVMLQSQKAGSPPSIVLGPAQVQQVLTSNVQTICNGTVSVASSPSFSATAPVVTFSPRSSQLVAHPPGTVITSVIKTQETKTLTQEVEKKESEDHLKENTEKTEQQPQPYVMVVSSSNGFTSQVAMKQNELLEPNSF
# Chain of SPIB (Q01892 whole entry): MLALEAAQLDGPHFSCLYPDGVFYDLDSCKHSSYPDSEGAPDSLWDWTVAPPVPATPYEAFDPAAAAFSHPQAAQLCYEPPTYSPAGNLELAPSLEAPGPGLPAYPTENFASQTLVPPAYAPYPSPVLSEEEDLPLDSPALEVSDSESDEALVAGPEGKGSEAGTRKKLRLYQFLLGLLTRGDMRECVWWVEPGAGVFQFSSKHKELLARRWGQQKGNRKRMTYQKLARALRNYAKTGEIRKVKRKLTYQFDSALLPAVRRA
# Chain of ELF4 (Q99607 whole entry): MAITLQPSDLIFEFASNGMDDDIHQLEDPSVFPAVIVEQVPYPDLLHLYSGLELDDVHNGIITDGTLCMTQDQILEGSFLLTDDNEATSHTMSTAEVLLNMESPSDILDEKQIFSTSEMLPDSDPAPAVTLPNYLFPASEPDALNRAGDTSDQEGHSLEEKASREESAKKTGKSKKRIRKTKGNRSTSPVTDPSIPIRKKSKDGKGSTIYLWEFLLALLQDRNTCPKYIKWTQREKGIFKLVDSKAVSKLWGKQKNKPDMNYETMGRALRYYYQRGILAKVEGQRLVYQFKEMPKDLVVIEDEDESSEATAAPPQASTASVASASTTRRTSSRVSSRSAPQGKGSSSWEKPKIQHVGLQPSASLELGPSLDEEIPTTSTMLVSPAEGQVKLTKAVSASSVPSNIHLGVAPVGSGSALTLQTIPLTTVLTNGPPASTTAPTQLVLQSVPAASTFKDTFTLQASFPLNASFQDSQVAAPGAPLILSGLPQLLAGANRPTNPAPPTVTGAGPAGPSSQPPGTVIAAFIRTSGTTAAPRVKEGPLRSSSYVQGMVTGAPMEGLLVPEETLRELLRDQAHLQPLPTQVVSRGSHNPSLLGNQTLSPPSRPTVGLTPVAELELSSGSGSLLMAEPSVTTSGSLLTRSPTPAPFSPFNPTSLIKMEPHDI
# Chain of ETV6 (P41212 whole entry): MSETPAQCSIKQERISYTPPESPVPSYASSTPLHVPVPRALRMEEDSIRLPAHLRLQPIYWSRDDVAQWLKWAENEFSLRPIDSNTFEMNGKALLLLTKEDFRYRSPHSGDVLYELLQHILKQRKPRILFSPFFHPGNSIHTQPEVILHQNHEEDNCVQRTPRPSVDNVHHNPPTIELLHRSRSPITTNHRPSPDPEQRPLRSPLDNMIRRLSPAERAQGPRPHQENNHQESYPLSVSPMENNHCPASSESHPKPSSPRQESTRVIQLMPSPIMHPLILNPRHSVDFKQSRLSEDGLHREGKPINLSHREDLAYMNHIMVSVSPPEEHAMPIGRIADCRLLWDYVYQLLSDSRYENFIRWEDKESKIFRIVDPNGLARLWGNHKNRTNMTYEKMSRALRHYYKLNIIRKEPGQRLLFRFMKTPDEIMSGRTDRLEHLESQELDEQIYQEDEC
sequence,measurement,setting,value
TGGCCA,binding signal,FLI1,"1.1 fold enrichment (6-mer frequency, TF over GST control)"
same,binding signal,ELK1,"1.09 fold enrichment (6-mer frequency, TF over GST control)"
same,binding signal,GABPA,"1.16 fold enrichment (6-mer frequency, TF over GST control)"
same,binding signal,ERG,"1.05 fold enrichment (6-mer frequency, TF over GST control)"
same,binding signal,ELF1,"1.14 fold enrichment (6-mer frequency, TF over GST control)"
same,binding signal,EHF,"1.05 fold enrichment (6-mer frequency, TF over GST control)"
same,binding signal,SPI1,"1.05 fold enrichment (6-mer frequency, TF over GST control)"
same,binding signal,SPIB,"1.13 fold enrichment (6-mer frequency, TF over GST control)"
same,binding signal,ELK3,"1.1 fold enrichment (6-mer frequency, TF over GST control)"
same,binding signal,ELF4,"1.13 fold enrichment (6-mer frequency, TF over GST control)"
same,binding signal,ELK4,"1.08 fold enrichment (6-mer frequency, TF over GST control)"
same,binding signal,ETV2,"1.02 fold enrichment (6-mer frequency, TF over GST control)"
same,binding signal,ELF3,"1.04 fold enrichment (6-mer frequency, TF over GST control)"
same,binding signal,ERF,"1.06 fold enrichment (6-mer frequency, TF over GST control)"
same,binding signal,ETV3L,"1.04 fold enrichment (6-mer frequency, TF over GST control)"
same,binding signal,ETV7,"1.09 fold enrichment (6-mer frequency, TF over GST control)"
same,binding signal,ETV3,"1 fold enrichment (6-mer frequency, TF over GST control)"
same,binding signal,ETV6,"1.09 fold enrichment (6-mer frequency, TF over GST control)"

# — paper PMC7862700, “An all-to-all approach to the identification of sequence-specific readers for epigenetic DNA modifications on cytosine”
